Test results reported in PubChem BioAssay AID1159580 (chemical genetic matrix, 2015).
Among all 5,500 compounds or so, about 2,000 (36%) were called active. About 18% were inconclusive and are not listed. No stated cut-off is given here; in the data, active means normalized growth mostly below about 0.91 (no sharp cut-off); inconclusive means no clear call, values can overlap the other calls; inactive means mostly above about 0.92. This is one part of the list.

Assay: chemical genetic growth profiling, strain panel (AID 1159580);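 further: tested at 20 µM; growth read once vehicle control cultures reached saturation at 30 °C; 1 = growth at the plate median or of vehicle wells; lower values mean less growth of the strain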
Conditions: growth OD

Measured: normalized growth

CC(=O)O[C@H]1C[C@@H](O)C(C)(C)C2C[C@@H](OC(C)=O)[C@]3(C)C(CC[C@@]4(C)[C@H](c5ccoc5)OC(=O)C5OC543)[C@]21C (stereo partly specified)
inactive: S. cerevisiae deletion strains, locus YJL187C, strain SWE1, active compounds read low 0.996 | S. cerevisiae deletion strains, locus YJR066W, strain TOR1, active compounds read low 0.928 | S. cerevisiae deletion strains, locus YKL009W, strain mrt4, active compounds read low 0.954 | S. cerevisiae deletion strains, locus YKL068W, active compounds read low 0.976 | S. cerevisiae deletion strains, locus YKL085W, strain MDH1 (second series), active compounds read low 0.974 | S. cerevisiae deletion strains, locus YKL085W, strain MDH1, active compounds read low 0.974 | S. cerevisiae deletion strains, locus YKL160W, strain elf1, active compounds read low 1.01 | S. cerevisiae deletion strains, locus YKR001C, strain vps1, active compounds read low 0.983 | S. cerevisiae deletion strains, locus YKR026C, strain gcn3, active compounds read low 1.01 | S. cerevisiae deletion strains, locus YKR091W, strain srl3, active compounds read low 1.01 | S. cerevisiae deletion strains, locus YLL001W, strain dnm1, active compounds read low 0.998 | S. cerevisiae deletion strains, locus YLL026W, active compounds read low 1.01 | S. cerevisiae deletion strains, locus YLL041C, strain sdh2, active compounds read low 0.999 | S. cerevisiae deletion strains, locus YLR027C, strain aat2, active compounds read low 1.01 | S. cerevisiae deletion strains, locus YLR039C, strain RIC1, active compounds read low 1.04 | S. cerevisiae deletion strains, locus YLR058C, strain SHM2, active compounds read low 0.967 | S. cerevisiae deletion strains, locus YLR102C, strain apc9, active compounds read low 0.984 | S. cerevisiae deletion strains, locus YLR113W, strain HOG1, active compounds read low 1.02 | S. cerevisiae deletion strains, locus YLR221C, strain rsa3, active compounds read low 1.01 | S. cerevisiae deletion strains, locus YLR258W, strain gsy2, active compounds read low 1 | S. cerevisiae deletion strains, locus YLR262C, strain YPT6 (second series), active compounds read low 1.01 | S. cerevisiae deletion strains, locus YLR262C, strain YPT6, active compounds read low 1.02 | S. cerevisiae deletion strains, locus YLR268W, strain sec22, active compounds read low 0.977 | S. cerevisiae deletion strains, locus YLR320W, strain mms22, active compounds read low 1.02 | S. cerevisiae deletion strains, locus YLR330W, strain CHS5, active compounds read low 0.992 | S. cerevisiae deletion strains, locus YLR342W, strain FKS1 (second series), active compounds read low 0.988 | S. cerevisiae deletion strains, locus YLR342W, strain FKS1, active compounds read low 1.01 | S. cerevisiae deletion strains, locus YLR357W, strain rsc2, active compounds read low 1.04 | S. cerevisiae deletion strains, locus YLR370C, strain arc18, active compounds read low 0.999 | S. cerevisiae deletion strains, locus YLR371W, strain rom2, active compounds read low 0.988 | S. cerevisiae deletion strains, locus YLR384C, strain iki3, active compounds read low 0.999 | S. cerevisiae deletion strains, locus YLR418C, strain cdc73, active compounds read low 0.979 | S. cerevisiae deletion strains, locus YML016C, strain PPZ1, active compounds read low 0.975 | S. cerevisiae deletion strains, locus YML032C, strain rad52, active compounds read low 0.991 | S. cerevisiae deletion strains, locus YML120C, strain ndi1, active compounds read low 1.01 | S. cerevisiae deletion strains, locus YML124C, strain tub3, active compounds read low 0.986 | S. cerevisiae deletion strains, locus YMR058W, strain fet3, active compounds read low 1.01 | S. cerevisiae deletion strains, locus YMR078C, strain ctf18, active compounds read low 0.988 | S. cerevisiae deletion strains, locus YMR125W, strain sto1, active compounds read low 1 | S. cerevisiae deletion strains, locus YMR129W, active compounds read low 1.03 | S. cerevisiae deletion strains, locus YMR205C, strain PFK2, active compounds read low 1.01 | S. cerevisiae deletion strains, locus YMR223W, strain ubp8, active compounds read low 0.991 | S. cerevisiae deletion strains, locus YMR231W, strain pep5, active compounds read low 0.988 | S. cerevisiae deletion strains, locus YMR307W, strain GAS1, active compounds read low 0.964 | S. cerevisiae deletion strains, locus YNL067W, strain RPL9B, active compounds read low 1.02 | S. cerevisiae deletion strains, locus YNL071W, strain lat1, active compounds read low 1 | S. cerevisiae deletion strains, locus YNL183C, strain NPR1, active compounds read low 0.946 | S. cerevisiae deletion strains, locus YNL209W, strain ssb2, active compounds read low 0.995 | S. cerevisiae deletion strains, locus YNL233W, strain BNI4, active compounds read low 1 | S. cerevisiae deletion strains, locus YNL248C, strain rpa49, active compounds read low 1 | S. cerevisiae deletion strains, locus YNL250W, strain rad50, active compounds read low 1.02 | S. cerevisiae deletion strains, locus YNL271C, strain bni1, active compounds read low 0.989 | S. cerevisiae deletion strains, locus YNL298W, strain CLA4, active compounds read low 0.992 | S. cerevisiae deletion strains, locus YNL307C, strain MCK1, active compounds read low 0.995 | S. cerevisiae deletion strains, locus YNL322C, strain KRE1 (second series), active compounds read low 1.02 | S. cerevisiae deletion strains, locus YNR049C, strain mso1, active compounds read low 0.999 | S. cerevisiae deletion strains, locus YNR052C, strain pop2, active compounds read low 0.987 | S. cerevisiae deletion strains, locus YOL006C, strain TOP1, active compounds read low 0.989 | S. cerevisiae deletion strains, locus YOL012C, strain htz1 0.76 | S. cerevisiae deletion strains, locus YOL147C, strain pex11, active compounds read low 0.99 | S. cerevisiae deletion strains, locus YOR001W, strain rrp6, active compounds read low 1.03 | S. cerevisiae deletion strains, locus YOR061W, strain CKA2, active compounds read low 0.966 | S. cerevisiae deletion strains, locus YOR069W, strain VPS5, active compounds read low 0.998 | S. cerevisiae deletion strains, locus YOR070C, strain gyp1, active compounds read low 1.01 | S. cerevisiae deletion strains, locus YOR080W, strain dia2, active compounds read low 0.998 | S. cerevisiae deletion strains, locus YOR083W, strain WHI5, active compounds read low 1.01 | S. cerevisiae deletion strains, locus YOR106W, strain vam3, active compounds read low 1 | S. cerevisiae deletion strains, locus YOR136W, strain idh2, active compounds read low 0.979 | S. cerevisiae deletion strains, locus YOR144C, strain elg1, active compounds read low 0.989 | S. cerevisiae deletion strains, locus YOR184W, strain ser1, active compounds read low 0.967 | S. cerevisiae deletion strains, locus YOR231W, strain MKK1, active compounds read low 0.984 | S. cerevisiae deletion strains, locus YOR265W, strain rbl2, active compounds read low 1 | S. cerevisiae deletion strains, locus YOR270C, strain vph1, active compounds read low 0.967 | S. cerevisiae deletion strains, locus YOR290C, strain snf2, active compounds read low 1 | S. cerevisiae deletion strains, locus YOR316C, strain cot1, active compounds read low 0.989 | S. cerevisiae deletion strains, locus YPL051W, strain arl3, active compounds read low 1.02 | S. cerevisiae deletion strains, locus YPL078C, strain atp4, active compounds read low 0.997 | S. cerevisiae deletion strains, locus YPL106C, strain sse1, active compounds read low 1.02 | S. cerevisiae deletion strains, locus YPL240C, strain hsp82, active compounds read low 1.01 | S. cerevisiae deletion strains, locus YPL256C, strain CLN2, active compounds read low 0.944 | S. cerevisiae deletion strains, locus YPR119W, strain clb2, active compounds read low 0.985 | S. cerevisiae deletion strains, locus YPR141C, strain kar3, active compounds read low 0.986 | S. cerevisiae deletion strains, locus YPR163C, strain tif3, active compounds read low 0.982 | S. cerevisiae deletion strains, locus YPR167C, strain met16, active compounds read low 0.987 | S. cerevisiae deletion strains, strain wtn01, active compounds read low 0.968 | S. cerevisiae strains, strain wild type, active compounds read low 0.988
